Measured values reported in PubChem BioAssay AID1224861 (National Center for Advancing Translational Sciences (NCATS), 2016).
Inconclusive results are not listed. Active and inactive are the calls of the source. Calls come from the whole dose curve; as a rule, active = well fitted cell-killing curve with a large enough effect; inconclusive = small, poorly fitted or top-dose-only effect, or effect the other way; inactive = flat fitted curve, though single readings scatter.

assay: Compound cytotoxicity measured by an ATP content assay as a counter-screen for lead compounds in human astrocytes; settings: human astrocytes viability, ATP luminescence; series mostly up to 46.1 µM; activity change, negative = cytotoxicity: at the top concentration
Method in brief: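 Cytotoxicity expressed as percent inhibition of cell viability from ATP-dependent luminescence, read after 10 min at room temperature with 1:1 kit reagent. Compound exposure times matched the primary screens, e.g. 6, 24 or 72 h, in cultured human astrocytes.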

Compound | activity change, negative = cytotoxicity | Potency
COc1ccc(CC2=NN3C([C@@H](CCc4ccccc4)[C@@H](C)O)=NC(C)C3C(=O)N2)cc1OC (some centres not stated) | 5.6% (inactive) | 
CC(C)OC(=O)CCCC=CC[C@@H]1[C@H](C=C[C@@H](O)COc2cccc(C(F)(F)F)c2)[C@H](O)C[C@@H]1O | 8.58% (inactive) | 
CC(C(=O)O)c1ccc(C(=O)c2ccccc2)s1 (configuration not stated) | -13.1% (inactive) | 
O=C(O)[C@H](CC(=O)N1C[C@@H]2CCCC[C@H]2C1)Cc1ccccc1 | 13.6% (inactive) | 
Cc1cc(O)c2ccccc2c1O |  | 8.69 µM (active)
O=C1C(Cl)=C(NCCN2CCOCC2)C(=O)c2ncccc21 |  | 7.74 µM (active)
c1ccc2[nH]c(-c3cscn3)nc2c1 | -24.6% (inactive) | 
CCOCCOC(=O)/C=C/c1ccc(OC)cc1 | 14.2% (inactive) | 
COCCn1c2c([n+](Cc3cnccn3)c1C)C(=O)c1ccccc1C2=O |  | 0.138 µM (active)
CCCC(=O)OC[C@@H](OC(=O)CCC)[C@@H](OC(=O)CCC)[C@H](Cn1c2nc(=O)[nH]c(=O)c-2nc2cc(C)c(C)cc21)OC(=O)CCC | -3.39% (inactive) | 
O=C(O)[C@@H](c1ccc(OCc2ccc3ccccc3n2)cc1)C1CCCC1 | 1.24% (inactive) | 
O=C(CS)Nc1ccccc1 | -0.969% (inactive) | 
CC(C)c1ccc2oc3nc(N)c(C(=O)O)cc3c(=O)c2c1 |  | 2.75 µM (active)
O=C(C=CC=Cc1ccc2c(c1)OCO2)N1CCCCC1 | -18.9% (inactive) | 
CC(C(=O)O)c1ccc2c(c1)[nH]c1ccc(Cl)cc12 (configuration not stated) | 5.69% (inactive) | 
O=c1[nH]nc(Sc2ncc([N+](=O)[O-])s2)n1-c1ccc2c(c1)OCCO2 |  | 1.23 µM (active)
CC(=NNC(=S)N1CCC1)c1ccccn1 |  | 17.3 µM (active)
CC[C@]1(O)C[C@H]2CN(CCc3c([nH]c4ccccc34)[C@@](C(=O)OC)(c3cc4c(cc3OC)N(C=O)[C@H]3[C@@](O)(C(=O)OC)[C@H](OC(C)=O)[C@]5(CC)C=CCN6CC[C@]43[C@@H]65)C2)C1 | -8.84% (inactive) | 
N[C@H](CSC(c1ccccc1)(c1ccccc1)c1ccccc1)C(=O)O | 1.27% (inactive) | 

Compound | activity change, negative = cytotoxicity | Potency
O=C(Oc1ccccc1)c1cccc(C(=O)Oc2ccccc2)c1 | 6.57% [at 96.3 µM] (inactive) | 
CC(C)(C)OC(=O)CN(Cc1ccc(Cl)cc1)Cc1ccc([N+](=O)[O-])s1 | -18.4% [at 88.3 µM] (inactive) | 
Cc1ccc(C(=O)c2ccc(CC(=O)O)n2C)cc1 | 7.64% (inactive) | 
O=S(=O)(O)c1ccc2nc(-c3ccccc3)[nH]c2c1 | -7.27% (inactive) | 
O=C1c2ccccc2C(=O)c2c1ccc(O)c2O | -2.34% (inactive) | 
Cc1c(NC(=O)c2ccc(C(C)(C)C)cc2)cccc1-c1cn(C)c(=O)c(Nc2ccc(C(=O)N3CCOCC3)cc2)n1 | -12.9% (inactive) | 
Cc1ccc(O)c(N=Nc2ccccc2)n1 |  | 4.35 µM (active)
Cc1cccc(/C=C/c2ccccc2)n1 | -12.8% (inactive) | 
Oc1cc(O)cc(/C=C/c2ccc(O)c(O)c2)c1 |  | 8.69 µM (active)
Nc1ccc(N=Nc2ccccc2)c(N)n1 | 1.34% (inactive) | 
CN(C)c1ccc2cc(C(=O)N[C@@H](CCCN=C(N)CCl)C(=O)NCc3ccccc3)ccc2c1 | 16.8% (inactive) | 
CN1CC(=O)N2C(Cc3c([nH]c4ccccc34)[C@H]2c2ccc3c(c2)OCO3)C1=O (some centres not stated) | 0.946% (inactive) | 
Cc1[nH]c(C=C2C(=O)Nc3ccccc32)c(C)c1CCC(=O)O | -0.919% (inactive) | 
COc1cccc2c1C(=O)c1c(O)c3c(c(O)c1C2=O)C[C@@](O)(C(=O)CO)C[C@@H]3O[C@H]1C[C@H](N)[C@H](O[C@@H]2CCCCO2)[C@H](C)O1 | -21.9% (inactive) | 
COc1cc2nc(-c3ccc(N4CCN(C)CC4)cc3)nc(NCCN3CCOCC3)c2cc1OC | -8.43% (inactive) | 
O=C(Nc1ncc([N+](=O)[O-])s1)c1cccs1 | -6.69% (inactive) | 
CCCS(=O)c1ccc2nc(NC(=O)OC)[nH]c2c1 (configuration not stated) | -0.17% (inactive) | 
OCc1ccc(-c2ccc(-c3ccc(CO)s3)o2)s1 |  | 21.8 µM (active)
